HCMV antiviral = inhibitors of human cytomegalovirus; activity change, negative = inhibition, % at 57.5 µM; HFF cells, HCMV-luciferase reporter, 72 h; hits give low values; actives 4.5% (n = 410,000); AID 1259415; in the data active = activity change below about -60%; inconclusive = no clear call, values can overlap the other calls; inactive = above about -39%
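After 16 h attachment at 37C, HFF cells received test compound and HCMV-luciferase (1 PFU/cell); reporter luminescence read 72 h later, data normalized against buffer-only and known inhibitor Salinomycin.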
Shiga inhibitor = Shiga toxin inhibition; Vero cells, Shiga toxin protein synthesis inhibition reporter; inhibition, % at 38.7 µM; actives 9.2% (n = 290,000); in the data active = inhibition mostly above about 28%, no sharp cut-off; inactive = mostly below about 43%
CHX counter = affects cycloheximide protein synthesis inhibition readout, counter-screen. cell reporter, cycloheximide protein synthesis inhibition counterscreen. max response, %. actives 12% (n = 300,000). AID 2314; in the data active = max response mostly above about 13%, no sharp cut-off; inactive = mostly below about 14%; also: read at 38.3 µM for the half of the compounds with a filed dose
Pf growth 48h = P. falciparum growth inhibition at 48 hours (one generation). P. falciparum luciferase growth in erythrocytes, 48 h. Potency, µM (top dose mostly 28.7 µM), hits mostly inhibitors. actives 5.9% (n = 310,000). AID 504832
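Luminescence readout; reporter = integrated firefly luciferase in P. falciparum. RBC culture at 2% hematocrit, 0.1% parasitemia final, 37 C/5% CO2; decreased signal taken as growth inhibition.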
Pf growth 96h = P. falciparum growth inhibition at 96 hour, primary screen for plastid delayed-death inhibitors; P. falciparum luciferase reporter growth, 96 h; Potency, µM (doses to about 28.7 µM), most hits filed as inhibitors; actives 6.9% (n = 320,000); AID 504834
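Readout is luminescence from an integrated firefly luciferase in P. falciparum. Red cells, 2% hematocrit and 0.05% parasitemia final, were cultured with compound through two parasite generations (96 hours) at 37 C, 5% CO2.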
Large screens that a line does not name were inactive. Compounds with a hit are over-represented: about 20% of the library has one in this group of screens. Unless noted, calls follow the shape of the dose curve; as a rule, active = well fitted inhibition curve with a large enough effect; inconclusive = small, poorly fitted or top-dose-only effect, or another doubt; inactive = no such curve, though single readings can be large or run the other way.

COc1cccc(-c2nc3c(Nc4cccc(F)c4)nccc3[nH]2)c1F	none (no result: Shiga inhibitor, CHX counter, Pf growth 48h, Pf growth 96h)
CSc1sccc1/C=N/NC(=O)c1ccncc1	Shiga inhibitor active
CCOC(=O)c1c(C)[nH]c(C(=O)OCC(=O)Nc2ccc(Cl)cn2)c1C	none (no result: Shiga inhibitor, CHX counter)
CC(C)CC(=O)N=Nc1c(O)[nH]c2ccccc12	Shiga inhibitor 105.7, CHX counter 26.2, Pf growth 96h inconclusive
COc1ccc(C(=O)N2CC(c3ccccc3)CC2=O)cc1 (stereo unspecified)	Shiga inhibitor 63.4, CHX counter 43.8
Cc1cc(C(=O)CSc2nnnn2C)c(C)n1-c1ccc2c(c1)OCCO2	Shiga inhibitor 142, CHX counter 37 (no result: Pf growth 96h)
O=C(c1ccc2ccccc2c1)C1CCCN(C(=O)CN2C(=O)CSC2=O)C1 (stereo unspecified)	HCMV antiviral -67.7, Pf growth 96h 10.4µM
CCOC(=O)COc1ccccc1C1C(C(=O)OC)=C(C)NC2=C1C(=O)c1ccccc12 (stereo unspecified)	none (no result: Shiga inhibitor, CHX counter, Pf growth 48h, Pf growth 96h)
C/C(=N\OCc1ccccc1C#N)c1cc2ccccc2o1	HCMV antiviral inconclusive, Shiga inhibitor 71, CHX counter 36
CCN1CCN(C(=S)NC(CC(=O)c2ccccc2)c2ccccc2)CC1 (stereo unspecified)	Pf growth 96h inconclusive
O=C1C(Cl)=C(NCCN2CCOCC2)C(=O)c2ncccc21	none (no result: HCMV antiviral, Pf growth 48h, Pf growth 96h)
O=C(Nc1ccccc1)c1ccc(COc2ccccc2)cc1	none
c1ccc2c(CN3CCCCCC3)c[nH]c2c1	HCMV antiviral -77, Shiga inhibitor 73, CHX counter 39
COC(=O)c1sc(NC(=O)COc2ccccc2)nc1C	CHX counter 23.0, Pf growth 96h inconclusive (no result: Pf growth 48h)
Nc1c2c(nc3ccn(-c4ccccc4)c(=O)c13)CCCCC2	Pf growth 48h inconclusive, Pf growth 96h 17µM
COc1cccc(CNc2sc3c(c2C(=O)Nc2ccc(OC)cc2OC)CCC3)c1	none (no result: Shiga inhibitor, CHX counter, Pf growth 48h, Pf growth 96h)
CCN1CCN(Cc2ccc(NC(=O)c3cc(NC(=O)c4cc(-c5ccc(OC)cc5)n[nH]4)cc(OC)c3)cc2C(F)(F)F)CC1	Pf growth 48h 0.117µM, Pf growth 96h 0.0928µM
FC(F)(F)c1cccc(NC(=S)NNC(=S)Nc2cccc(C(F)(F)F)c2)c1	Pf growth 48h inconclusive, Pf growth 96h inconclusive (no result: HCMV antiviral)
COc1ccc(C(=O)Nc2cccc(/C(C)=N/NC(=O)c3ccc([N+](=O)[O-])cc3)c2)cc1OC	none
CCCCOc1ccccc1C(=O)N(Cc1cccc(F)c1)C1CCS(=O)(=O)C1 (stereo unspecified)	none (no result: Shiga inhibitor, CHX counter, Pf growth 48h, Pf growth 96h)
COc1ccc(Nc2cc(C)c3c(O)cccc3n2)cc1	CHX counter 32, Pf growth 48h 2.3µM, Pf growth 96h 1.7µM
CC1CCc2c(sc(NC(=O)C3c4ccccc4Oc4ccccc43)c2C#N)C1 (stereo unspecified)	none (no result: Shiga inhibitor, CHX counter, Pf growth 48h, Pf growth 96h)
COc1ccc(NC2=C(Cl)C(=O)N(c3ccccc3)C2=O)c(OC)c1	Pf growth 96h inconclusive
COc1ccc(NCc2cc3cc4c(cc3n(CC(=O)Nc3cc(C)ccc3C)c2=O)OCCO4)cc1	HCMV antiviral -73 (no result: Shiga inhibitor, CHX counter, Pf growth 48h, Pf growth 96h)
Cc1cccc(N2CCN(c3ccc4cc(S(=O)(=O)N5CCCCC5)ccc4n3)CC2)c1C	HCMV antiviral inconclusive, Pf growth 48h 12µM, Pf growth 96h inconclusive
CCN1C(=O)S/C(=C/c2ccc(Sc3nc4ccccc4[nH]3)o2)C1=O	HCMV antiviral -65.3, Pf growth 96h 9.28µM
CCn1ncc(Br)c1C(=O)Nc1ccc(C(=O)OC(C)C)cc1	CHX counter 27, Pf growth 48h inconclusive (no result: Pf growth 96h)
OC(CN1CCN(Cc2ccc3c(c2)OCO3)CC1)c1c[nH]c2ccccc12 (stereo unspecified)	HCMV antiviral -87.7, Pf growth 48h inconclusive
Brc1ccccc1/C=N/Nc1ccc2ccccc2n1	Shiga inhibitor 65.5, CHX counter 44.5, Pf growth 96h inconclusive
Cc1cccc(CN2C(=O)c3ccccc3S(=O)(=O)c3ccc(C(=O)N4CCCC4)cc32)c1	none (no result: Shiga inhibitor, CHX counter, Pf growth 48h, Pf growth 96h)
CCOC(=O)N1CCN(C(=O)N2CCOCC2)CC1	none
NS(=O)(=O)c1ccc(NC(=O)CN2C(=O)COc3ccc(Cl)cc32)cc1	none (no result: Shiga inhibitor, CHX counter, Pf growth 48h, Pf growth 96h)
O=C(COC(=O)C1(c2ccccc2)CC1)N1CCN(c2ccc(F)cc2)CC1	Pf growth 96h 10µM
COc1ccc(CN2CCCCC2C(=O)Nc2ccc(OC)c(OCC(C)C)c2)cc1OC (stereo unspecified)	none
Cc1ccc(NC(=O)C(=O)NCCc2sc(-c3ccc(Cl)cc3)nc2C)cc1C	none (no result: Shiga inhibitor, CHX counter, Pf growth 48h, Pf growth 96h)
CC1(C(=O)Nc2ccc3c(c2)OCO3)Cc2c(-c3cccc(C(N)=O)c3)ccnc2O1 (stereo unspecified)	none (no result: Shiga inhibitor, CHX counter, Pf growth 48h, Pf growth 96h)
O=C(O)C(Cc1c[nH]c2ccccc12)N1Cc2ccccc2C1=O (stereo unspecified)	Shiga inhibitor 42, CHX counter 28
Cc1cc(C)n(-c2nc3ccccc3nc2N2CCN(S(=O)(=O)c3cccc(C#N)c3)CC2)n1	Pf growth 48h 4.1µM
CC(C)(C)NC(=O)CCCSc1nc2ccccc2s1	Shiga inhibitor 72, CHX counter 47
Cc1cccc(NC(=S)N/C(=N/S(=O)(=O)c2ccccc2)c2ccccc2)c1	HCMV antiviral inconclusive, Shiga inhibitor 17.8, CHX counter 43.9 (no result: Pf growth 96h)
Cc1nn(Cc2ccccc2)c(Cl)c1C(=O)NCCc1ccc(Cl)cc1	CHX counter 13.8, Pf growth 48h inconclusive, Pf growth 96h inconclusive
Clc1cccc(OCc2nnc(-c3ccccc3Br)o2)c1	Shiga inhibitor 86, CHX counter 38, Pf growth 48h inconclusive, Pf growth 96h inconclusive
Cc1cccc(OCC(=O)Nc2nnn(C)n2)c1C	HCMV antiviral -101.9
COc1ccc(Cc2nnc(N/N=C(\C)c3ccccc3)[nH]c2=O)cc1OC	Pf growth 48h inconclusive, Pf growth 96h inconclusive
COc1ccc(CCNC(=O)c2cc(CC(C)C)on2)cc1OC	Pf growth 96h 7.4µM (no result: Pf growth 48h)
CCCCN(CCCNC(=O)c1cc(Nc2ccc(OC)cc2)nc2ccccc12)Cc1ccccc1	HCMV antiviral -71 (no result: Shiga inhibitor, CHX counter, Pf growth 48h, Pf growth 96h)
Cn1c(=O)cc(Nc2ccccc2)c2c(=O)n(-c3ccccc3)c(=O)n(-c3ccccc3)c21	Pf growth 48h 6.6µM, Pf growth 96h 4.7µM
COc1cc(OC)cc(C(=O)Nc2nnc(NC(=S)Nc3ccccc3)s2)c1	none (no result: HCMV antiviral)
CCOc1ccc(-c2nc(N)ncc2Oc2ccc(OC)cc2)c(O)c1	Pf growth 48h 11.7µM, Pf growth 96h inconclusive
COc1ccccc1NC(=O)c1sc2nc3c(cc2c1N)CN(Cc1ccccc1)CC3	none (no result: Shiga inhibitor, CHX counter, Pf growth 48h, Pf growth 96h)
COc1ccccc1OCc1ccc(C(=O)n2nc(C)c(Cl)c2C)o1	none
CCN(Cc1ccccc1)C(=O)CN1C(=O)c2ccccc2S1(=O)=O	none (no result: Shiga inhibitor, CHX counter)
COc1c(C)cccc1C(=O)Nc1ccc(CN2CCCCC2)cc1	CHX counter 37, Pf growth 96h inconclusive (no result: Pf growth 48h)
Cc1cccc(S(=O)(=O)NC(=O)C2(C)CCN2C(=O)Cc2cc(F)ccc2F)c1 (stereo unspecified)	none (no result: Shiga inhibitor, CHX counter, Pf growth 48h, Pf growth 96h)
Cn1cc(CN2CCN(CC(C)(C)C)C(CCO)C2)c2ccccc21 (stereo unspecified)	Pf growth 96h 1.47µM
CCS(=O)(=O)c1nc(S(=O)(=O)c2ccc(C)cc2)c(N2CCCCCC2)s1	none (no result: Shiga inhibitor, CHX counter, Pf growth 48h, Pf growth 96h)
COc1ccc(C(=O)NCC(=O)NCC(=O)OCC(=O)C(C)(C)C)cc1	none
CCCN1CCC(NCc2cn(C)nc2-c2ccc(Oc3ccccc3)cc2)CC1	HCMV antiviral inconclusive, Pf growth 48h 1.65µM, Pf growth 96h inconclusive
N#C/C(=C\c1cccc([N+](=O)[O-])c1)C(=O)NCc1ccc(Cl)cc1	HCMV antiviral -98, Pf growth 48h inconclusive, Pf growth 96h inconclusive
CCCC(=O)N1CCC(Cc2ccccc2)CC1	Pf growth 96h inconclusive
